Results: ChEMBL document CHEMBL4513216, “Probing the Open Global Health Chemical Diversity Library for Multistage-Active Starting Points for Next-Generation Antimalarials” (ACS Infect Dis, 2020)
Out of some 69,000 compounds screened, about 8,600 (12%) showed an effect of 50% or more. The sample holds strong results, similar compounds and a random draw of the others, so the mix is not that of the screen.

The compounds below were run on Plasmodium berghei (assay: Screen against P. berghei liver stage (PbLuc), transformed with Luciferase, at 10uM). Conditions: tested at 10 uM.
Type: functional, HepG2

Compound | INHIBITION
COc1cccc(CN(C)C(=O)CN2CC(n3nc(C)cc3C)C2)c1 | 53.7%
Cc1ccc(CN(CCCN2CCOCC2)Cc2cncn2C)o1 | 30.4%
COC(=O)c1cccc(C(=O)N2CCN(c3ccccc3F)CC2)n1 | 30%
O=C(NCc1nc(C2CC2)no1)N1CCOC(c2ccccc2)C1 (stereo not drawn) | 33.2%
OCC1(NCc2cccc(-n3cccn3)c2)CCOCC1 | 43.4%
CCC(C)[C@H](N)c1nnc(SCC(=O)Nc2ccc(Br)cc2)o1 (stereo partly drawn) | 41.1%
Cc1nc(N)nc(C)c1Cc1nc(C2CC2)n[nH]1 | 32.3%
Oc1cc(C2CCCCN2C2CCCC2)nc(-c2cccnc2)n1 (stereo not drawn) | 15.5%
Cn1ccc2ccc(C(=O)N3CCN(C(=O)N4CCOCC4)CC3)cc21 | 40.1%
Cn1nc(Cn2cccn2)c2c1CN(C1CCOC1)C2 (stereo not drawn) | -4.02%
COc1ccc(C(=O)N2CC(=O)N(Cc3cccs3)CC(O)C2)cc1 (stereo not drawn) | 27.5%
CN1CC2(CCN(CCCOCc3ccccc3)CC2)OC1=O | 42.8%
CN(C)CCN(Cc1ccc(C#N)cc1)C(=O)c1ccn(C)c(=O)c1 | 8.38%
CC(C)c1cc(=O)[nH]c(-c2ccccc2CN2CCCC2C)n1 (stereo not drawn) | 31.8%
O=C(NCC1(CO)CC1)c1nnn(-c2ccc(F)cc2)c1C1CC1 | 78.2%
COc1ccc(OCc2sc(C3(O)CCCNCC3)nc2C)cc1 (stereo not drawn) | 31.3%
c1coc(CN2CC[C@@H]3O[C@@H](COCC4CCOCC4)CC[C@@H]32)c1 | -30%
CC(C)CNC(=O)c1cc(Br)c2c(c1)OCCO2 | 51.8%
CN1CCN(c2ccccc2CNC(=O)Cc2cccc(F)c2)CC1 | 30.3%
Cc1cc(N2CCC(NCCOc3ccccc3)CC2)nc(C)n1 | 9.72%
CN(C)C(=O)c1ccccc1NC(=O)N[C@@H]1c2ccccc2C[C@@H]1O | 48.9%
CNC(=O)CS(=O)(=O)Cc1cc(Cl)c2c(c1)OCCO2 | 21.5%
CCOc1cncc(N2CCN(c3ccccc3F)CC2)n1 | 3.77%
COCCNC(=O)[C@@H]1CC[C@@H]2[C@@H](CCN2Cc2cnn(C)c2)O1 | 7.11%
Cc1cc(N2CCCN3CCC[C@H]3C2)n2nc(C)c(C)c2n1 | 48.1%

Compound | INHIBITION
CN(C)C(=O)CN1CCC2(CCCN(Cc3ccsc3)C2)C1=O (stereo not drawn) | 18.6%
O=S(=O)(N1CCCC1)N1C[C@@H](c2cccc(F)c2)[C@@H]2NCCCCC[C@H]21 | 43.6%
OC1CCN(Cc2ccc(CNc3ncc(Cl)cc3F)cc2)CC1 | 63.7%
Cc1sc2nc(C(F)(F)F)nc(N3CCN(S(C)(=O)=O)CC3)c2c1C | 55%
Cc1ccc(CNC2CCc3[nH]c(=O)ccc3C2)cc1C (stereo not drawn) | 40.1%
CC(C)CN(Cc1nc2c(cnn2C)c(=O)[nH]1)CC(C)C | -33.55%
CC(C)N(C)Cc1ncn2c1CN(C(=O)C1CCCO1)CCC2 (stereo not drawn) | 4.08%
CCOC(=O)[C@@H]1[C@@H](c2ccccc2)CN2CCN(C(=O)C3CC3)C[C@H]12 | 12.4%
OCC1CCCN(Cc2c(C3CCCC3)[nH]c3ncccc23)C1 (stereo not drawn) | 69.3%
Cn1nnnc1SC1CCc2ccccc2NC1=O (stereo not drawn) | 56.3%
CCC(CC)C(=O)N1CCCc2c(cnn2C)C1 | 31.9%
Cc1ccccc1C(C(=O)NCc1nc(-c2ncccn2)no1)N(C)C (stereo not drawn) | -24.9%
CCn1cncc1CN1CCN(CC2(c3ccc(C)cc3)CC2)CC1 | -29.9%
O=C(O)C1(Cc2cc(-c3ccccc3F)no2)CCOCC1 | 21.9%
Cc1noc(C)c1CC(=O)N1CCN(Cc2cscn2)CC1 | 27.94%
CC(C)(CO)Nc1ccc(-c2nc(-c3ccccc3F)no2)cn1 | 91.3%
CCSCc1nc(O)c2nnn(C3CCN(Cc4ccco4)CC3)c2n1 | 32.5%
c1cc(CN2CCOC(Cn3cccn3)C2)c2c(c1)OCCO2 (stereo not drawn) | 25.1%
CC(C)c1nc(C2CCCN(C(=O)CCCn3ccnc3)C2)no1 (stereo not drawn) | -19.4%
CN(Cc1ccc(C(=O)O)cc1)C(=O)c1sccc1OC(F)F | 52.5%
O=C(c1n[nH]cc1Cl)N1CCOC(Cc2cccc(C(F)(F)F)c2)C1 (stereo not drawn) | 75.9%
CN(C(=O)NCc1ccsc1)C1CCN(c2ccccc2)C1=O (stereo not drawn) | -10.2%
CC(=O)N1CCC(NC(=O)c2cc(S(N)(=O)=O)ccc2C)CC1 | -21.3%
CC(C)c1noc(CN2CCN(C(=O)c3cc(Cl)ccc3F)CC2)n1 | -17%
CN(CC(=O)N1CCCC1c1ccccn1)Cc1ccccc1 (stereo not drawn) | 26.6%

Compound | INHIBITION
CCc1ccc(C(N)c2cccc(S(C)(=O)=O)c2)cc1 (stereo not drawn) | 48.1%
Cc1occc1C(=O)N1CCC(C(O)c2ccc(F)cc2)CC1 (stereo not drawn) | -85.6%
O=C(NC1CC(F)(F)C1)[C@]12COC[C@H]1CN(Cc1cccnc1)C2 | 29.4%
CCc1cc(-c2ccnc3c2ccn3C)nc(N2CCOCC2)n1 | 51.5%
c1ccc2sc(CN3CCCC3c3noc(C4CC4)n3)nc2c1 (stereo not drawn) | 78%
CCOCc1cnc2n1CCN(C(=O)Cc1cccs1)C2C (stereo not drawn) | 34.6%
COc1cccc(Cl)c1C(C(=O)O)N1CCC(Cn2cccn2)CC1 (stereo not drawn) | -47%
OC[C@H]1CCN(Cc2ccc3ccccc3n2)C[C@@H]1O | 2.25%
CC(C)c1cc(CN(C)C(=O)C(C)N2CCc3ccccc3C2)no1 (stereo not drawn) | 63.1%
CCC(=O)N1CCc2c(O)nc(C3CCCCN3C(=O)C3CC3)nc2C1 (stereo not drawn) | -7.6%
Cc1nc2c(c(N[C@@H](CO)C(N)=O)n1)Cc1ccccc1OC2 | -13.4%
CC(=O)N1CCN(c2cnnc(N3CCCC3)c2)CC1 | 31.9%
CCc1cnc2c(c1Nc1ccc(OC)cc1)c(=O)n(C)c(=O)n2C | -50.5%
CC(=O)N1CCCCC1c1nc(N)ncc1-c1ccccc1 (stereo not drawn) | 38.1%
COc1ccc(C)cc1C(=O)NC(CC(=O)O)c1cccs1 (stereo not drawn) | 52.3%
Cc1nccn1C1CCCN(C(=O)CCOCC(F)(F)F)C1 (stereo not drawn) | 1.15%
CN(Cc1ccccn1)C(CO)c1cccc(Br)c1 (stereo not drawn) | 88%
c1cnn(CC2CN(Cc3csc(C4CCCCC4)n3)CCO2)c1 (stereo not drawn) | 64.8%
Cc1cccc2c1NC1(CCCC1)NC2=O | 45.2%
NC(=O)C1(c2cnccn2)CCCN1Cc1ccc(Cl)c(F)c1 (stereo not drawn) | -6.3%
Cc1ccc(C(C)C(=O)N2CCCN(Cc3cscn3)CC2)cc1 (stereo not drawn) | 15.2%
Cc1c[nH]nc1C1CCCCN1C(=O)CC1(O)CCCCC1 (stereo not drawn) | 24.8%
CC(=O)N1CCc2c(nc(-c3cccnc3)nc2N(C)CC(O)CO)C1 (stereo not drawn) | -31.4%
